Here are results for 35 compounds from PubChem BioAssay AID1053143 (Broad Institute, 2014).

Among all 3,400 compounds or so, about 120 (3.5%) were called active. The rule behind the calls is not given here. Only a sample is shown. Measured potencies and affinities stand elsewhere.

A short description of this assay: viability loss in HepG2 hepatoma cells – cell-based, ATP luminescence, cherry-pick, activator set 2, cytotoxicity control, dose response (AID 1053143). Particulars: CellTiter-Glo ATP luminescence, 72 h; series mostly up to 26 µM. (In general: Cellular ATP, detected with luciferase, serves as a proxy for viable cell number.)
For `CS(=O)(=O)N1CCN(c2ccc(NC(=O)c3ccc(Br)o3)cc2)CC1`, the activity change, negative = cytotoxicity result is “inactive”. The result for `CN1CCN(c2ccc(-c3ccnn3C(=O)Nc3ccccc3)cc2)CC1` reads “inactive”. Regarding `Cc1ccccc1Nc1nn2c(=O)c3ccccc3nc2s1`, the activity change, negative = cytotoxicity entry is “inactive”. The entry for `COc1c(C(=O)NNC(=O)c2ccccc2)csc1Br` is “inactive”; for `Oc1c(/C=N/c2ccccn2)sc2ccccc12` it is “inactive”. `Cc1ccc(/C=C/C(=O)c2nc3ccccc3[nH]2)cc1`: the activity change, negative = cytotoxicity result was “inactive”. In the case of `CC(/C=N/Nc1nc2ccccc2[nH]1)=C\c1ccccc1`, the activity change, negative = cytotoxicity result was “inactive”. The entry for `CC(C)C(OC(=O)C1=Cc2ccccc2OC1)C(=O)NCC1CCCO1` (stereo not given) is “inactive”; for `Cc1ccc2nc(-c3ccc(NS(=O)(=O)c4ccc(F)cc4)cc3)sc2c1` it is “inactive”; for `Nc1ccc(-c2nc3ccccc3s2)cn1` it is “inactive”. The result for `COc1ccc(OCc2cc(C(=O)N3CCOCC3)no2)c(Cl)c1` reads “inactive”; that for `O=c1cccc2n1Cc1cc3ccccc3nc1-2`, “inactive”. The entry for `COc1ccc(C(=O)COC(=O)c2sccc2C)cc1OC` is “inactive”; for `O=C(Nc1ccc(NC(=O)C2CC2)cn1)c1ccccc1Cl` it is “inactive”; for `O=C(Nc1ccc(C(=O)c2ccccc2)cc1)c1ccccc1` it is “inactive”.

On to `Nc1ccccc1N=Nc1ccccc1N`, for which the activity change, negative = cytotoxicity entry is “inactive”. Take `CC(C)(C)OC(=O)N/N=C\C=C\c1ccc2c(c1)OCO2`: the activity change, negative = cytotoxicity entry was “inactive”. Consider `CCc1ccc(NC(=O)C(=O)c2ccccc2NC(C)=O)cc1`, for which the activity change, negative = cytotoxicity result was “inactive”. As to `COc1ccc(NC(=O)N2CCCc3ccccc32)cc1`, the activity change, negative = cytotoxicity entry was “inactive”. The result for `O=C(Nc1ccc2c(c1)OCO2)N1CCCc2ccccc21` reads “inactive”; that for `O=C(Nc1ccc(NC(=O)C2CCCCC2)nc1)c1cccs1`, “inactive”; that for `COc1ccc(NC(=O)/C(=C\c2ccc3c(c2)OCO3)NC(C)=O)cc1`, “inactive”. With `COc1ccc2c(c1)CCC1C2=NN(/C(C)=C\C(C)=O)C1c1ccc(F)cc1` (stereo not given), the activity change, negative = cytotoxicity result is “inactive”. The entry for `c1ccc(-c2ccc3ccccc3n2)cc1` is “inactive”. The result for `CCN(CC)c1cc(C)c(C#N)c2nc3ccccc3n12` reads “inactive”; that for `O=C(c1cccs1)N1CCN=C1SCc1ccc(F)cc1`, “inactive”. `COc1ccc(-c2cn(Cc3ccc(C(=O)c4ccccc4)cc3)nn2)cc1`: the activity change, negative = cytotoxicity result is “inactive”. As to `O=C(N/N=C/c1ccc(Br)cc1)c1ccc(Br)o1`, the activity change, negative = cytotoxicity entry is “inactive”. With `CCc1ccc2cc3c(cc2n1)C(=O)c1ccccc1-3`, the activity change, negative = cytotoxicity result is “inactive”. As for `COc1ccc(NC(=O)Nc2ccc(F)c(Cl)c2)cc1`, the activity change, negative = cytotoxicity entry was “inactive”.

As to `O=C(Nc1ccc(F)c(Cl)c1)c1ccccc1`, the activity change, negative = cytotoxicity entry is “inactive”.

For the compound `COc1ccccc1NC(=O)CCC(=O)Nc1nnc(C2CCCCC2)s1`, the activity change, negative = cytotoxicity entry is “inactive”. The result for `O=C1c2ccccc2C(=O)C1c1ccnc2ccccc12` reads “inactive”; that for `COc1cccc(C=Cc2nccc3ccccc23)c1OC`, “inactive”.

`C=CCSc1nc2c(cnn2-c2ccccc2)c(=O)n1N`: the activity change, negative = cytotoxicity result was “inactive”.
